Only some compounds are listed: those with a hit (about 1.7% of all), similar ones and a draw of the others.
LDHA block – blocks human lactate dehydrogenase A. P00338. purified LDHA, NADH/diaphorase-resazurin fluorescence; active compounds read low. activity change, % (values are at about 110 or 230 µM). actives 0.15% (n = 480,000); in the data active means activity change below about -30%; inconclusive means mostly about -25% to -30%;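 further: plate controls were DMSO wells for no effect and wells without enzyme for full effect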
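Resorufin fluorescence (ex540/em590), read at 0 and 20 min after diaphorase/resazurin addition, reports the NADH left after a 5 min room-temperature reaction of 2 nM human LDH5 with 0.06 mM NADH and 0.2 mM pyruvate.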
GLP1R inv ag – GLP-1 receptor (human) inverse agonism; Potency, µM (top dose mostly 38.3 µM), for inactives: at the highest dose activity change, negative = inhibition, usual class: inhibitors; P43220; HEK293 GLP-1R CRE-luciferase, luminescence, 24 h; GLP-1R form is constitutively active; actives 1.6% (n = 410,000); further: potency means the concentration at half of the fitted maximal effect; on the % scale 0 is the no-effect control and ±100 the full control effect; nearly all actives have a fitted effect of over 55% in size
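Luminescence readout: a drop in cAMP-driven luciferase signal flags inverse agonism at a constitutively active GLP-1R stably expressed in HEK293. Compound exposure lasted 24 hr at 37 deg C, 5% CO2.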
PTHR1 ag – activates the human parathyroid hormone receptor PTHR1 | HEK293 GP2 PTHR1 cells, GloSensor cAMP luminescence, 1 h | Potency, µM (top dose mostly 115 µM), inactives show at the top dose activation, hits mostly activators | actives 0.075% (n = 410,000); further: potency means the concentration at half of the fitted maximal effect; nearly all actives have a fitted effect of over 55% in size
Target sequence (Q03431 whole entry, looked up): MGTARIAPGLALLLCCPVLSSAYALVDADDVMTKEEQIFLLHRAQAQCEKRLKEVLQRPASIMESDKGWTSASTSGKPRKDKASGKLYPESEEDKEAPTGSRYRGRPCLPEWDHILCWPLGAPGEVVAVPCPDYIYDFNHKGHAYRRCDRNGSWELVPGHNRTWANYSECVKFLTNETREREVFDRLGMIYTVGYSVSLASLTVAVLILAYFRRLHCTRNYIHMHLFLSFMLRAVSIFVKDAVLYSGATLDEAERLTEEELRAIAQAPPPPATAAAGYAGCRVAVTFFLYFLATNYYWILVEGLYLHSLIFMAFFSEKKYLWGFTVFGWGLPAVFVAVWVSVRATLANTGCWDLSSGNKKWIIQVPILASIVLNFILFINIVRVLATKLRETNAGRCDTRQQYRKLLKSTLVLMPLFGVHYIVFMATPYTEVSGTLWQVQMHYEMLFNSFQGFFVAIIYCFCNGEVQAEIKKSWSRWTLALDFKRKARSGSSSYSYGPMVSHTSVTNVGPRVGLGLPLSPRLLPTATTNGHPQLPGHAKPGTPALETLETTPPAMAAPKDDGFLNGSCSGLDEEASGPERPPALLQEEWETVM
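HEK-293-derived GP2 cells expressing PTHR1 and a GloSensor cAMP reporter, 3,000/well, plated overnight, given luciferin plus IBMX (each 0.5 mM as added) for 1 h at 37 °C, then compound for 1 h at 37 °C. Luminescence was read after 15 min at room temperature.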
GLP1R cytotox – cytotoxic in the GLP-1 receptor inverse agonist counter-screen; HEK293 cAMP-luciferase reporter cells, luminescence, 24 h; Potency, µM (highest dose often 38.3 µM), for the others: top-dose activity change, negative = inhibition, usual class: inhibitors; actives 0.13% (n = 410,000);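 further: loss of luciferase light is scored as toxicity; potency means the concentration at half of the fitted maximal effect; on the % scale 0 is the no-effect control and ±100 the full control effect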
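Cells in DMEM/10% Nu serum/1% pen-strep, 1536-well format. Pre-incubated 12 h, dosed with 23 nL compound, incubated a further 24 h. Luciferase detection, 12 min at room temp, luminescence.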
IDH1 R132H inh – inhibitors of human mutant IDH1 R132H; O75874; IDH1-R132H enzyme, NADPH consumption, diaphorase/resazurin fluorescence; Potency, µM (doses to about 76.6 µM), for the others: top-dose activity change, negative = inhibition, most hits filed as inhibitors; actives 0.093% (n = 390,000); AID 602179; further: potency means the concentration at half of the fitted maximal effect; on the % scale 0 is the no-effect control and ±100 the full control effect; nearly all actives have a fitted effect of over 65% in size
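IDH1-R132H (0.5 ug/mL) preincubated 30 min with compound, then NADPH (0.016 mM) and alpha-KG (2 mM) added; 80 min at RT, pH 7.5. Remaining NADPH coupled via diaphorase/resazurin to fluorescence (540/590 nm); concentration-response curves normalized to no-enzyme control.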
GLP1R ag – activates the human GLP-1 receptor; actives 0.007% (n = 380,000); AID 624172; Potency, µM (series often up to 45.6 µM), inactives show at the top dose activation, hits mostly activators; HEK293 GLP-1R CRE-luciferase, luminescence, 4-6 h; cells express a hypersensitive GLP-1R form; further: potency means the concentration at half of the fitted maximal effect; % of control where 0% means no effect
IDH1 autofl – counter-screen for mutant IDH1 inhibitors: fluorescence interference. shares compounds with IDH1 R132H inh. Resorufin detection reagent fluorescence interference, cell-free. inhibition of signal, % at 51.2 µM. 750 tested, under 10 active;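 further: 0% = wells with normal resorufin and full inhibition = wells lacking resorufin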
IDH1 WT – inhibits human wild-type IDH1, mutant selectivity check; Potency, µM (doses to about 115 µM), inactives show at the highest dose activity change, negative = inhibition, actives largely listed as inhibitors; WT IDH1 enzyme, NADPH diaphorase/resazurin fluorescence; actives 9% (n = 750); shares compounds with IDH1 R132H inh;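 further: potency means the concentration at half of the fitted maximal effect; 0% = full WT IDH1 enzyme control and full inhibition = no enzyme wells; nearly all actives have a fitted effect of over 55% in size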
mIDH1 confirm – mutant IDH1 (human) inhibition, confirmed | shares compounds with IDH1 R132H inh | IDH1 R132H enzyme, NADPH diaphorase/resazurin fluorescence | Potency, µM (titrated, usually from 76.6 µM), for inactives: top-dose activity change, negative = inhibition, actives largely listed as inhibitors | actives 83% (n = 750) | AID 624002; further: potency means the concentration at half of the fitted maximal effect; nearly all actives have a fitted effect of over 50% in size
The depositor's hits bear a star; i = inactive; ? = inconclusive; . = not tested or not shown; [ ] = another dose, or the depositor's remark. Unless noted, the call rests on the fitted dose curve; in most records, active means well fitted curve in the direction sought with a large enough effect; inconclusive means small, poorly fitted or top-dose-only effect, or another doubt; inactive means no such curve, though single readings can be large; an effect the other way counts as inactive or inconclusive.

SMILES	LDHA block	GLP1R inv ag	PTHR1 ag	GLP1R cytotox	IDH1 R132H inh	GLP1R ag	IDH1 autofl	IDH1 WT	mIDH1 confirm
CCOC(=O)c1ccc(N2C(=O)c3n[nH]c(-c4cccs4)c3C2c2cccc(O)c2)cc1 (stereo unspecified)	-2	?	-94%	?	?	-5%	4	0%	16µM*
O=C(O)c1cc(-c2ccc(-c3c(-c4ccc5c(c4)OCO5)noc3-c3ccsc3)cc2)nc2ccccc12	-6	31%	-58%	8%	45µM*	14%	4	?	20µM*
Clc1ccc(-c2csc(NC3CCCC3)n2)c(Cl)c1	-8	.	.	.	.	.	.	.	.
COc1ccc(NC(=O)c2ccc(CN3CCc4ccccc4C3)cc2)c(OC)c1	1	?	-58%	-3%	3%	-6%	.	.	.
Nc1ccc2c(S(=O)(=O)O)cc(S(=O)(=O)O)cc2c1	32	.	.	.	.	.	.	.	.
O=C1C(Nc2ccccc2)=C(N2CCCCC2)C(=O)c2ccccc21	23	?	-10%[57.5 µM]	-11%	0%	-7%	.	.	.
CC(=O)c1cccc(N(C(=O)c2ccco2)C(C(=O)NC2CCCC2)c2ccccc2F)c1 (stereo unspecified)	-3	?	i	-9%	23µM*	9%	-1	4%	11µM*
O=C1c2ccsc2SCCN1Cc1cccc(F)c1	0	-5%	i	1%	7%	0%	.	.	.
CC(/C=C1\SC(=S)N(c2ccc(C(=O)O)cc2)C1=O)=C\c1ccccc1	-7	-1%	-31%	0%	23µM*	-7%	-4	45µM*	50µM*
COC(=O)[C@@]12CCCCN1[C@H](c1ccc(-c3ccc(OC)cc3)c(OC)c1)[C@@H]1C(=O)N(C)C(=O)[C@@H]12	4	?	-60%	-20%	35µM*	0%	4	5%	5µM*
CCOc1ccc(-c2nnc(-c3ccc(OC)cc3)o2)cc1	-5	14%	-12%	-12%	-3%	-14%	.	.	.
Cn1c(=O)c2c(ncn2CC(=O)N2CC(C(N)=O)Oc3ccccc32)n(C)c1=O (stereo unspecified)	2	.	.	.	.	.	.	.	.
FC(F)(F)c1cc(Cl)c2nc(-c3cccc(Br)c3)cn2c1	1	.	.	.	.	.	.	.	.
CC1(C)CC(NC(=O)c2cccc(S(=O)(=O)N(Cc3ccccc3)c3ccccc3)c2)CC(C)(C)N1	-2	?	i	?	-14%	-29%	.	.	.
Cc1ccc(SCCN2CCN(C)CC2)cc1	-1	-34%	-35%	0%	-10%	1%	.	.	.
O=C1NNC(=O)C1c1ccccc1	-1	6%	-8%	0%	-1%	-1%	.	.	.
c1cc(-c2sc(-c3ccncc3)c(-c3ccncc3)c2-c2ccncc2)ccn1	14	-24%	-9%	?	?	8%	0	?	28µM*
COc1cc2c(-c3ccccc3Cl)nc3c(c(C)nn3-c3ccccc3)c2cc1OC	-2	?	i	-1%	?	.	-2	0%	5µM*
N#CC1=C(N)C2=CCCC[C@H]2[C@H](c2cccc(F)c2)C1(C#N)C#N	9	?	-14%	87%	46µM*	-12%	-8	48%	45µM*
CN(C(=S)Nc1ccc(SC(F)F)cc1)C(c1ccccc1)c1ccccc1	-2	?	-44%	-20%	5%	-1%	.	.	.
O=C1N[C@@H](Cc2ccccc2)C(=O)N2[C@H]1C[C@]1([C@]34C[C@H]5C(=O)N[C@@H](Cc6ccccc6)C(=O)N5[C@H]3N(S(=O)(=O)c3ccccc3)c3ccccc34)c3ccccc3N(S(=O)(=O)c3ccccc3)[C@H]21	-13	8%	i	-23%	-7%	-5%	.	.	.
CCCc1nc2ccccc2c(C(=O)OCC(=O)NC(=O)NC)c1CC	-1	.	.	.	.	.	.	.	.
COC(=O)c1cc(NCc2ccc(Cl)c(Cl)c2)ccc1N1CCOCC1	1	.	.	.	.	.	.	.	.
COc1cc(C2c3c(-c4ccccc4O)n[nH]c3C(=O)N2CCO)ccc1OCc1ccccc1 (stereo unspecified)	-5	2%	-3%	8%	?	.	1	-5%	28µM*
Cc1ccc(C)c(-c2nc3ccccc3c(C(=O)O)c2C)c1	-1	.	.	.	.	.	.	.	.
SMILES	LDHA block	GLP1R inv ag	PTHR1 ag	GLP1R cytotox	IDH1 R132H inh	GLP1R ag	IDH1 autofl	IDH1 WT	mIDH1 confirm
O=C(NCc1ccccn1)c1cccc(I)c1	7	.	.	.	.	.	.	.	.
N=c1c(S(=O)(=O)c2ccccc2)cc2c(=O)n3ccccc3nc2n1CC1CCCO1 (stereo unspecified)	0	39%	-3%[57.5 µM]	157%	?	3%	-2	8%	35µM*
CC(NC(=O)C1CCCCC1C(F)(F)F)C12CC3CC(CC(C3)C1)C2 (stereo unspecified)	8	.	.	.	.	.	.	.	.
CCN(CC)c1ccc(-c2nn3c(-c4n[nH]c5c4CCC5)nnc3s2)cc1	1	?	i	-5%	?	7%	2	-2%	40µM*
CC(=O)Oc1ccc(C(=O)Nc2cccc(C(=O)c3ccc(C)c(C)c3)c2)cc1	-4	13µM*	-12%	?	?	2%	1	2%	10µM*
CCN1C(=O)[C@H]2[C@@H](c3ccc(-c4cccc(Cl)c4)c(OC)c3)N3CCCC[C@@]3(C(=O)OC)[C@H]2C1=O	2	?	-41%	-21%	4%	-3%	.	.	.
CC(=O)C1=C(c2ccc(Cl)c(Cl)c2)N(C(C)=O)n2c(nnc2-c2ccccc2)S1	16	13%	i	-3%	10%	.	.	.	.
Cc1ccn2c(=O)cc(CSc3ccc4ccccc4n3)nc2c1	15	.	.	.	.	.	.	.	.
N#CC1=C(N)C(C#N)(C#N)C(c2ccc[nH]2)C2CCCC=C12 (stereo unspecified)	8	0%	-4%[57.5 µM]	11%	8%	-7%	.	.	.
CC(C)NC(=O)C(Sc1ccccc1)c1ccccc1 (stereo unspecified)	-1	-24%	-3%	15%	1%	2%	.	.	.
Oc1ccc(Cl)cc1C=Nc1cc(C(F)(F)F)ccc1Oc1ccccc1	3	.	.	.	.	.	.	.	.
